PubChem BioAssay (Tox21)
Records with an inconclusive call do not appear. Active and inactive are the calls of the source. Unless noted, the call rests on the fitted dose curve; in most records, active means well fitted curve in the direction sought with a large enough effect in the repeat runs; inconclusive means weak or mixed curves; inactive means no such curve, though single readings can be large; an effect the other way counts as inactive or inconclusive.

Assays:
[1] = qHTS RealTime-Glo MT Cell Viability Assay in HEK293 cells - 0 hour (AID 1224880); further: top concentration of the series differs between compounds; nearly all actives have a fitted effect of over 45% in size
How it was run: (§1)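 HEK293 + NanoLuc + prosubstrate, 600 cells/well; 5 h, 37 C/5% CO2; compound 23 nL in DMSO by pintool; 37 C; luminescence read at 0, 8, 16, 24, 32 and 40 h time points.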

[2] = A CellTox Green Cytotoxicity Assay to monitor cytotoxicity in HEK293 cells - 32 hour (AID 1224881); further: nearly all actives have a fitted effect of over 40% in size
How it was run: (§2)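 Tox21 screen in HEK293: membrane-impermeant cyanine dye fluoresces on binding dead-cell DNA; compound pinned 5 h post-seeding, plates held at 37 C, signal read repeatedly through 40 h.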

[3] = qHTS RealTime-Glo MT Cell Viability Assay in HepG2 cells - 16 hour (AID 1224885); further: nearly all actives have a fitted effect of over 50% in size
How it was run: (§3)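 Compound treatment began 5 h after plating HepG2 cells (600/well) with NanoLuc luciferase and prosubstrate. Plates stayed at 37 C for 40 h; luminescence was captured at six time points, 0 h through 40 h.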

[4] = qHTS RealTime-Glo MT Cell Viability Assay in HEK293 cells - 24 hour (AID 1224886); further: top concentration of the series differs between compounds; nearly all actives have a fitted effect of over 50% in size
How it was run: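 Quantitative high-throughput screen of the Tox21 10K library in HEK293: cells and RealTime-Glo reagents plated together, compound added at 5 h, luminescence monitored through 40 h at 37 C.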

[5] = qHTS RealTime-Glo MT Cell Viability Assay in HEK293 cells - 8 hour (AID 1224887); further: top concentration of the series differs between compounds; nearly all actives have a fitted effect of over 50% in size
How it was run: as §1

[6] = A CellTox Green Cytotoxicity Assay to monitor cytotoxicity in HEK293 cells - 16 hour (AID 1224888); further: nearly all actives have a fitted effect of over 35% in size
How it was run: as §2

[7] = qHTS RealTime-Glo MT Cell Viability Assay in HepG2 cells - 0 hour (AID 1224889); further: nearly all actives have a fitted effect of over 50% in size
How it was run: as §3

[8] = A CellTox Green Cytotoxicity Assay to monitor cytotoxicity in HepG2 cells - 8 hour (AID 1224890); further: nearly all actives have a fitted effect of over 45% in size
How it was run: (§4)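 Measurements at 0, 8, 16, 24, 32 and 40 h of treatment captured CellTox Green fluorescence in HepG2 cells that had been co-plated with reagent and preincubated 5 h at 37 C/5% CO2.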

[9] = qHTS assay to identify small molecule antagonists of the androgen receptor (AR) signaling pathway using the MDA cell line in the presence of 0.5 nM R1881 - cell viability counter screen (AID 1259242); further: nearly all actives have a fitted effect of over 45% in size
How it was run: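 Concentration-response screen of compounds for toxicity in MDA-kb2 reporter cells: 16 hr at 37C with 0.5 nM R1881, endpoint live-cell protease fluorescence measured in the reporter wells.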

[10] = qHTS assay to identify small molecule HDAC inhibitors (AID 1259364);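 further: wild-type HCT-116 cells with endogenous class I/II HDAC activity; top concentration of the series differs between compounds; nearly all actives have a fitted effect of over 45% in size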
How it was run: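 Screening used wild-type human colon HCT-116 cells incubated overnight, dosed with compounds for 2 hours, and assayed with a homogeneous luminogenic HDAC I/II reagent for 30 minutes at room temperature.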

[11] = qHTS assay to identify small molecule HDAC inhibitors - cell viability counter screen (AID 1259365)
How it was run: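 Counter screen in wild-type HCT-116 cells: compounds dissolved in DMSO are pin-transferred onto overnight-plated cells and left 2hr at 37C. ATP-based CellTiter-Glo luminescence then measures viable cells.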

[12] = A CellTox Green Cytotoxicity Assay to monitor cytotoxicity in HEK293 cells - 8 hour (AID 1224884); further: nearly all actives have a fitted effect of over 35% in size
How it was run: as §2

[13] = qHTS assay to identify small molecule antagonists of the estrogen receptor alpha (ER-alpha) signaling pathway using the BG1 cell line in the presence of 0.1 nM 17-beta-estradiol - cell viability counter screen (AID 1259241); further: nearly all actives have a fitted effect of over 40% in size
How it was run: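 Cells were plated and left 24 hr, compounds in DMSO were pinned in, 17beta-estradiol was added to 0.1 nM final, and after 22 hr CellTiter-Fluor reagent was added for 30 min before fluorescence was read.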

[14] = molecular target: Estrogen receptor (Homo sapiens) (UniProt P03372); assay: qHTS assay to identify small molecule antagonists of the estrogen receptor alpha (ER-alpha) signaling pathway using the BG1 cell line in the presence of 0.1 nM 17-beta-estradiol (AID 1259244); further: nearly all actives have a fitted effect of over 50% in size
Sequence of Estrogen receptor (Homo sapiens) (P03372 whole entry, looked up): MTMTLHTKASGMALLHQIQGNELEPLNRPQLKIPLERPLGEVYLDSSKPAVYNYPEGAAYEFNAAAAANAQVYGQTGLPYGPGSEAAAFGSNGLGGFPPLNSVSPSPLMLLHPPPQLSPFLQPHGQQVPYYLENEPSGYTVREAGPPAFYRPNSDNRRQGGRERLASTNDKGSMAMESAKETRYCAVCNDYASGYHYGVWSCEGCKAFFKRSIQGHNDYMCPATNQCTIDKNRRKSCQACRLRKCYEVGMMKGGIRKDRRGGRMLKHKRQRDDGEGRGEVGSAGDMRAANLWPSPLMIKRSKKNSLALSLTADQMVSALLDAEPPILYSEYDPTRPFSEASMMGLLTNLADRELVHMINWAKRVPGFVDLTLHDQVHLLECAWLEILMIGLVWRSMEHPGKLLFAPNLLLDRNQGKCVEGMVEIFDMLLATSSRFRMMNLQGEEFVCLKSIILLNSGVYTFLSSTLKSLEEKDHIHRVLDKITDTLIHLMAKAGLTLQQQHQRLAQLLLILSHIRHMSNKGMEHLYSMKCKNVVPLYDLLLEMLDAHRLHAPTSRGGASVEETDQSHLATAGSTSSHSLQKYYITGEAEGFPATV
How it was run: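 Compounds were tested against 0.1 nM (final) 17beta-estradiol in VM7Luc4E2 cells, which express full-length ER-alpha and an ERE-luciferase reporter; luminescence was recorded following 22 h exposure.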

[15] = qHTS assay to identify small molecule phospholipidosis (PLD) inducers (AID 1259344; active means well fitted curve in the direction sought with a large enough effect; an effect the other way counts as inactive or inconclusive)
How it was run: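 Phospholipid accumulation was scored by imaging: fixed, Hoechst-counterstained HepG2 cells stained with LipidTOX Red after 24 h compound exposure at 37 C. Read-outs were pit count and pit intensity per well or per cell, with amiodarone and DMSO controls.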

[16] = qHTS assay to identify small molecule agonists of the sonic hedgehog signaling (Shh) pathway - cell viability counter screen (AID 1259366); further: nearly all actives have a fitted effect of over 50% in size
How it was run: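 Cells are plated at 2,000 per well and left 4hr at 37C, 5% CO2 before compound addition. After 23hr of treatment, CellTiter-Fluor reagent is added for 1hr at 37C and fluorescence is measured.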

[17] = A CellTox Green Cytotoxicity Assay to monitor cytotoxicity in HepG2 cells - 32 hour (AID 1224883); further: nearly all actives have a fitted effect of over 50% in size
How it was run: as §4

[18] = qHTS assay to identify small molecule antagonists of the sonic hedgehog signaling (Shh) pathway - cell viability counter screen (AID 1259367); further: nearly all actives have a fitted effect of over 55% in size
How it was run: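 Viability was read by CellTiter-Fluor fluorescence in the same wells, reagent added 23 hr into compound treatment and incubated 1 hr at 37C. The 3T3 Gli1-Luc reporter cells (2,000/well) received conditioned medium after compound and ran 24 hr.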

[19] = A CellTox Green Cytotoxicity Assay to monitor cytotoxicity in HepG2 cells - 0 hour (AID 1224882); further: nearly all actives have a fitted effect of over 35% in size
How it was run: as §4

[20] = molecular target: Androgen receptor (Homo sapiens) (UniProt P10275); assay: qHTS assay to identify small molecule antagonists of the androgen receptor (AR) signaling pathway using the MDA cell line in the presence of 0.5 nM R1881 (AID 1259243); further: nearly all actives have a fitted effect of over 50% in size
Sequence of Androgen receptor (Homo sapiens) (P10275 whole entry, looked up): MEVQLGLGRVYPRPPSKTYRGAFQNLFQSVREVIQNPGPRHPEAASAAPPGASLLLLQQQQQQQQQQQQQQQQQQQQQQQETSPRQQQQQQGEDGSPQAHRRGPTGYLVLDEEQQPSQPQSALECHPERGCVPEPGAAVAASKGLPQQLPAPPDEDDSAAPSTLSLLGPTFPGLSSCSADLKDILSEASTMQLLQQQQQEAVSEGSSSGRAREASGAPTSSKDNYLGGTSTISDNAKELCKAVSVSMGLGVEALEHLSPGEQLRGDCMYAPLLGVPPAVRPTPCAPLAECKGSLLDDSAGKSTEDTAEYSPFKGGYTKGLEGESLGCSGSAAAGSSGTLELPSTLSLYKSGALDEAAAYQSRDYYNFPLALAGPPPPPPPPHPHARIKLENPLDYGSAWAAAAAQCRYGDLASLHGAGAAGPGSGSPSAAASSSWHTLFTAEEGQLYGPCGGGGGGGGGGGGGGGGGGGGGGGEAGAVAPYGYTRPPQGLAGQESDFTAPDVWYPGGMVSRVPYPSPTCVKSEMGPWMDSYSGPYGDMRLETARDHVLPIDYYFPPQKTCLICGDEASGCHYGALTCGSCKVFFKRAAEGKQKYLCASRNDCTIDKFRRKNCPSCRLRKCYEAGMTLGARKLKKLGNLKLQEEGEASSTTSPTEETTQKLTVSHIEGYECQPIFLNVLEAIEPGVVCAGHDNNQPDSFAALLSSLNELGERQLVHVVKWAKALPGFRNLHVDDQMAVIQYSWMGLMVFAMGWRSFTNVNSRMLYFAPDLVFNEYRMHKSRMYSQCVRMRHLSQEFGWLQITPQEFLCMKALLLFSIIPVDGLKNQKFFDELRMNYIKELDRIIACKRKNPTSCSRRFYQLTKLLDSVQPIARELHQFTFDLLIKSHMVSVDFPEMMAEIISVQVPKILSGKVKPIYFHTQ
How it was run: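 With R1881 held at 0.5 nM (final), compound effects on MMTV-luciferase expression in MDA-kb2 cells were scored by luminescence after a 16 hr, 37C incubation.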

Measured: Potency

C[C@@H]1O[C@@H](O[C@@H]2[C@@H](O)[C@H](OCCc3ccc(O)c(O)c3)O[C@H](CO[C@@H]3O[C@H](CO)[C@@H](O)[C@H](O)[C@H]3O)[C@H]2OC(=O)/C=C/c2ccc(O)c(O)c2)[C@H](O)[C@H](O)[C@H]1O
inactive: [1] | [2] | [3] | [4] | [5] | [6] | [7] | [8] | [9] | [10] | [11]

CC(=C(CCOC(=O)C(C)C)SSC(CCOC(=O)C(C)C)=C(C)N(C=O)Cc1cnc(C)nc1N)N(C=O)Cc1cnc(C)nc1N
not listed: [8] | [17] | [18] | [19] | [20]
inactive: all other assays above

OCCCCC(O)CO (stereo not drawn)
not listed: [14] | [15] | [19] | [20]
inactive: all other assays above

Oc1ccccc1-c1nnco1
not listed: [1] | [15]
inactive: all other assays above

CN(CCOc1ccc(NS(C)(=O)=O)cc1)CCc1ccc(NS(C)(=O)=O)cc1
not listed: [19] | [20]
inactive: all other assays above

CC(=O)N[C@@H](CCC(=O)O)C(=O)O
not listed: [14] | [18] | [19] | [20]
inactive: all other assays above

CC(C)c1ccc2cc(C(C)C)ccc2c1
not listed: [1] | [15]
inactive: all other assays above

COCCOCCOCCOCCOCCO
not listed: [14] | [15] | [19] | [20]
inactive: all other assays above
